NPC1 promoter act: activates the NPC1 promoter | Huh7 NPC1 promoter luciferase reporter, 24 h | Potency, µM (top dose mostly 9.22 µM), without a hit: at the highest dose activation, actives largely listed as activators | 320,000 tested, 2.4% active | AID 485313; also: % of control where 0% means no effect; nearly all actives have a fitted effect of over 60% in size
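Quantitative HTS used a cell-based reporter: Huh7 cells stably bearing the NPC1 promoter upstream of luciferase were treated with compounds for 24 h, and promoter activation was read as luminescence.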
FLuc counter: inhibits or activates purified firefly luciferase, miR-21 counter-screen | P08659 | purified FLuc, Km substrates, luminescence inhibition | AID 588342 | Potency, µM (titrated, usually from 57.5 µM), inactives show top-dose activity change, negative = inhibition, hits mostly inhibitors | 360,000 tested, 6.9% active;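 also: plate controls were vehicle for no effect and reference inhibitor for full effect; nearly all actives have a fitted effect of over 55% in size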
Target sequence (P08659 whole entry, looked up): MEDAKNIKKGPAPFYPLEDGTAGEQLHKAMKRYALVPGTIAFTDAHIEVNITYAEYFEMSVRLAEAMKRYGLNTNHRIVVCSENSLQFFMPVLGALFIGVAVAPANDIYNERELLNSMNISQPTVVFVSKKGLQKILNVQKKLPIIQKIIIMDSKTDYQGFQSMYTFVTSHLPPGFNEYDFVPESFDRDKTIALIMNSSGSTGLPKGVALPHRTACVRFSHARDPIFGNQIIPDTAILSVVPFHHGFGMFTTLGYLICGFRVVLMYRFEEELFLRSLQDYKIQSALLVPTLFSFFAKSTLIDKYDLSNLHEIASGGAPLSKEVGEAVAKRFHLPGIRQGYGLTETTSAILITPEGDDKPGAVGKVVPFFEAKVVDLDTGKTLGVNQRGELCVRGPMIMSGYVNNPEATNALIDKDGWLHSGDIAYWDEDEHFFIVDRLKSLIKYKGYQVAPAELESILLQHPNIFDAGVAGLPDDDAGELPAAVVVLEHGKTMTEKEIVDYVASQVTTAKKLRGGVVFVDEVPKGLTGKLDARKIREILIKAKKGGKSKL
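Purified P. pyralis luciferase, 10 nM final, with Km-level 10 uM D-luciferin and 10 uM ATP in 50 mM Tris acetate pH 7.5, 10 mM Mg acetate, 0.01% Tween-20, 0.05% BSA; 6-point qHTS titration about 60 µM downward; luminescence read.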
ELG1 DNA repair: blocks ELG1-dependent DNA repair in HEK293T cells; HEK293T ELG1-luciferase reporter, luminescence, 16 h; DNA damage induced by 5-fluorouridine; Potency, µM (series often up to 46.1 µM), inactives show top-dose activity change, negative = inhibition, actives largely listed as inhibitors; 330,000 tested, 2.3% active; AID 504467; also: % is scaled to controls: 0 for no effect and ±100 for the full control effect; nearly all actives have a fitted effect of over 55% in size
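Overnight (16 hr) co-exposure of 2,000 cells/well to 5-fluorouridine and compound at 37 °C preceded detection. Luciferase was quantified via ONE-Glo luminescence; loss of signal denotes inhibition.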
SMN2 splice up: increases expression of the SMN2 splice variant; Potency, µM (titrated, usually from 46.1 µM), without a hit: at the highest dose activity change, positive = activation, usual class: activators; AID 1458; HEK293 SMN2-luciferase splicing reporter, luminescence, 30-36 h; 210,000 tested, 2.8% active; also: % of control where 0% means no effect; nearly all actives have a fitted effect of over 55% in size
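HEK293 cells carry an SMN2 minigene-luciferase reporter in which exon 7 inclusion puts luciferase in frame. Cells were seeded at 2000 cells/well, attached for 10-12 hours, then exposed to compounds for 30-36 hours at 37C before ONE-Glo luminescence.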
ELG1 genotox: inducers of genotoxicity in HEK293T ELG1-luciferase cells; HEK293T ELG1-luciferase reporter, luminescence, 16 h; 330,000 tested, 1.3% active; AID 504466; Potency, µM (titrated, usually from 46 µM), without a hit: top-dose activity change, positive = activation, hits mostly activators; also: % of control where 0% means no effect; nearly all actives have a fitted effect of over 60% in size
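Reporter readout depends on ELG1 protein level, which increases with genetic stress. After 16 hr compound exposure at 37 °C, luciferase activity was quantified using ONE-Glo.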
Rab9 promoter act: activates the Rab9 promoter | Huh7 Rab9 promoter-luciferase reporter, luminescence, 24 h | Potency, µM (top dose mostly 9.22 µM), for the others: at the top dose activation, negative = inhibition, actives largely listed as activators | 320,000 tested, 2.8% active | AID 485297; also: % of control where 0% means no effect; nearly all actives have a fitted effect of over 60% in size
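Luciferase signal after 10 min detection reagent at ambient indicates Rab9 promoter upregulation; stably transfected Huh7 cells were treated 24 h with compound in DMSO at 37 °C, 5% CO2.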
The depositor's hits bear a star; u = inconclusive; x = no result shown; [ ] = dose if it differs, or a comment. A selection: hits, their analogues and other compounds. The true share with any hit is near 9.2%. Calls follow the shape of the dose curve; as a rule, active = well fitted curve in the direction sought with a large enough effect; inconclusive = small, poorly fitted or top-dose-only effect, or another doubt; inactive = no such curve, though single readings can be large; an effect the other way counts as inactive or inconclusive. Potency is read from the fitted curve at half-maximal effect.

SMILES | NPC1 promoter act | FLuc counter | ELG1 DNA repair | SMN2 splice up | ELG1 genotox | Rab9 promoter act
CCOc1ccc(C(=O)Nc2ccccc2N2CCOCC2)cc1 | -1% | u | 18% | -10% | 7% | -2%
COc1cccc(N=Nc2ccc(O)c3ncccc23)c1 | 22% | 6µM* | u | x | u | -18%
COc1cc(-c2nc(-c3ccc(C)nc3OC)no2)cc(OC)c1OC | -2% | -1% | -5% | 9% | -1% | 13%
Nc1ccccc1-c1nnc2n1CCCCC2 | -2% | -1% | 4% | x | -2% | -3%
COc1cc(OC)c(N(C)S(=O)(=O)c2cccc(C(=O)NC3=NCCS3)c2)cc1Cl | 2% | -1% | 16µM* | x | -10% | -8%
COCCn1c(C)cc(C(=O)COC(=O)c2ccc([N+](=O)[O-])o2)c1C | 5% | 12µM* | u | 3% | -1% | 7%
Cc1onc(-c2ccccc2)c1C(=O)NC(=S)NNC(=O)c1ccco1 | 3% | 2% | 23µM* | x | 2% | -2%
CC(=O)C(C)Oc1ccc2c3c(c(=O)oc2c1)CCCCC3 (stereo not given) | u | 21µM* | u | u | 9.2µM* | 2.8µM*
O=C(Nn1c(O)c(C=C2N=c3ccccc3=N2)sc1=S)c1ccccc1 | 0% | 6µM* | 0% | 0% | 6% | -4%
O=C(c1ccccc1N1CCOCC1)N1CCCC(Nc2ccc(F)cc2)C1 (stereo not given) | 3% | 6% | 7% | x | 2% | -2%
CCOc1ccc2ccccc2c1/C=N\NC(=O)OC | -1% | -2% | -1% | 2% | 5% | 0%
Cc1csc(NC(=O)c2ccc[nH]c2=O)n1 | 4µM* | 17µM* | u | x | 16µM* | 3.5µM*
Cc1ccccc1NC(=O)Cn1cnc2c(oc3nc4c(cc32)CCCC4)c1=O | 1% | -14% | 16% | x | 6% | 10%
COc1ccc(C(=O)Nc2ccc(-c3ccc(C)o3)cc2)cc1S(=O)(=O)N1CCOCC1 | -10% | u | 15µM* | x | -34% | -16%
Cc1cccc2sc(NC(=O)C3CCCO3)nc12 (stereo not given) | u | u | u | 20µM* | u | u
Cc1occc1C(=O)N/N=C/c1ccc(N(C)C)cc1 | 0.32µM* | 1.2µM* | u | x | u | 0.11µM*
Cc1csc(C(C#N)C(=O)c2cc3ccccc3o2)n1 (stereo not given) | 2.8µM* | 1.3µM* | u | 11µM* | u | 2.8µM*
O=C(NN1C(=O)/C(=C/C=C/c2ccco2)SC1=S)c1ccncc1 | -3% | 21µM* | 0% | x | 0% | 3%
Cc1ccc(S(=O)(=O)NCCc2cn3ccsc3n2)cc1 | x | 2% | x | x | x | x
CCOC(=O)N/N=C(\C)c1ccc(Br)cc1 | 12% | 17µM* | u | -11% | u | 17%
C/C(=N\NC(=O)c1nn(C)cc1Br)c1ccncc1 | 9% | -23% | 14% | 7% | -2% | 17%
CC(/C=N/NC(=O)c1cc(-c2ccc(C)s2)[nH]n1)=C\c1ccccc1 | -7% | u | u | 27% | 4% | 1%
CCn1nc(NS(=O)(=O)c2cccc3nonc23)c2cc3ccc(C)cc3nc21 | 1% | 30µM* | 23% | x | 4% | 3%
COC(=O)[C@@]1(Cc2ccc(F)cc2)[C@H]2c3cc(C(=O)N4CCCC4)n(CCN4CNCC4=O)c3C[C@H]2CN1C(=O)c1ccccc1 | x | x | x | 4% | x | x
COc1ccc(CCNC(=O)C(=O)NCC(c2ccc3c(c2)OCO3)N2CCOCC2)cc1 (stereo not given) | x | -1% | x | x | x | x

Screens (PubChem)
